A number with no mark means an inactive call.
test system: Caenorhabditis elegans L1 (N2); test: survival and reproduction score of C. elegans L1 (0: 0-10 living worms, 1: 11-20, 2: 21-50, 3: >50, 4: overgrown) (score 0-4); higher = more worms, less nematicidal, active = 1 or less; extreme values may be limits of the assay; conditions: 60 µM; 6 days; temperature: 20 °C
How it was run: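 Each 96-well well received about 20 synchronized N2 L1 worms of C. elegans, E. coli HB101 and liquid NGM, plus compound pinned to 60 µM final (0.6% v/v DMSO). Sealed plates were incubated with shaking at 200 rpm, 20 °C, for 6 days. Survival and reproduction were rated under a dissection microscope as an ordinal score of living worms per well, averaged across biological replicates. The scale spanned 0 (0–10 worms) to 4 (overgrown, starved), and there were two replicates.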

Row | Structure (SMILES) | survival and reproduction score
1 | COc1ccc(-c2noc(COc3ccc(C(C)(C)C)cc3Br)n2)cc1 | 4
2 | Cc1ccc(-c2nc(-c3cccc(C)c3)no2)cc1 | 1 (active)
3 | Cc1ccccc1OCc1nc(-c2ccc(NC(=O)c3ccc(Br)o3)cc2)no1 | 4
4 | COc1ccc(NC(=O)c2ccccc2-c2nc(-c3ccccc3C)no2)cc1 | 4
5 | COc1ccc(-c2noc(CSc3ccc(C)cc3)n2)cc1 | 4
6 | COc1ccc(OCc2nc(-c3ccccc3)no2)cc1 | 4
7 | CC(=O)Nc1cccc(-c2nnc(SCc3ccc(F)cc3)o2)c1 | 4
8 | CCOc1ccccc1NC(=O)CSc1nnc(-c2ccccc2)o1 | 4
9 | CCOc1ccc(-c2nc(-c3ccccc3)no2)cc1 | 4
10 | Cc1ccc(-c2nc(-c3ccccc3Br)no2)cc1 | 4
11 | Cc1cccc(-c2noc(-c3ccc(Br)cc3)n2)c1 | 4
12 | Cc1ccc(OCc2nc(-c3ccccc3)no2)cc1C | 4
13 | COc1nc(-c2ccccc2)ccc1-c1noc(-c2ccccc2C)n1 | 4
14 | Cc1cc(Br)ccc1OCc1nc(-c2ccccn2)no1 | 4
15 | Clc1cccc(-c2nc(-c3ccc4c(c3)OCO4)no2)c1 | 4
16 | Cc1ccccc1-c1nc(-c2ccc(Cl)cc2)no1 | 0 (active)
17 | CCc1nnc(NC(=O)CSc2nnc(-c3cccc(C)c3)o2)s1 | 4
18 | CCc1ccc(C(=O)Nc2ccccc2-c2nc(-c3cccnc3)no2)cc1 | 4
19 | O=C(CSc1nnc(-c2ccccc2)o1)Nc1ccc(Br)cc1F | 4

Row | Structure (SMILES) | survival and reproduction score
20 | Cc1cc(OCc2nc(-c3ccccc3)no2)cc(C)c1Cl | 4
21 | O=C(CSc1nnc(-c2ccccc2Cl)o1)Nc1ccc(Br)cn1 | 4
22 | CCOc1ccccc1NC(=O)CSc1nnc(-c2ccco2)o1 | 4
23 | Cc1cc(C)cc(NC(=O)CSc2nnc(-c3ccccc3)o2)c1 | 4
24 | COc1ccc(-c2noc(COc3ccc(Cl)cc3)n2)cc1 | 4
25 | COc1ccc(-c2noc(COc3ccc(C4CCCCC4)cc3)n2)cc1 | 4
26 | CCOc1ccc(NC(=O)CSc2nnc(-c3ccncc3)o2)cc1 | 4
27 | COc1cccc(-c2nc(-c3ccc(Cl)cc3)no2)c1 | 4
28 | O=C(Nc1ccccc1-c1nc(-c2cccnc2)no1)c1cccs1 | 4
29 | c1ccc(-c2noc(COc3ccc4c(c3)CCCC4)n2)cc1 | 4
30 | Cc1ccc(-c2nnc(SCc3ccccc3C#N)o2)cc1 | 4
31 | CCCOc1ccc(-c2nc(-c3ccncc3)no2)cc1 | 0 (active)
32 | O=C(CSc1nnc(-c2ccccc2)o1)c1ccc(Br)cc1 | 4
33 | COc1ccc(-c2noc(COc3ccc(Cl)cc3Cl)n2)cc1 | 4
34 | Cc1cc(C)nc(SCc2nc(-c3ccccc3)no2)n1 | 4
35 | Cc1cc(OCc2nc(-c3ccccn3)no2)c(C)cc1Br | 4
36 | Cc1ccc(NC(=O)CSc2nnc(-c3ccccc3)o2)cc1F | 4
37 | Cc1cccc(-c2noc(COc3ccccc3Cl)n2)c1 | 4
38 | Cc1ccc(OCc2nc(-c3ccccc3)no2)c(Br)c1 | 4

Reference: the supplement of paper PMC11219838
